Experimental findings from PubChem BioAssay (NCI) are described below.

“And” between values parts separate entries of the source, which are not always exact repeats. Identical values can stand only once. The panel holds about 83,000 compounds, 20% with a hit somewhere; the sample as a whole holds those more often.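 Cell lines were cultured in 96-well plates, exposed to a single compound concentration, and assessed for percent growth 48 hours later.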 The source made the active and inactive calls. The calls were made as follows: active = growth percent below 10; inactive = the rest.

The assay deals with MDA-MB-468 breast. Nature of the assay: NCI-60 one-dose screen, 48 h (100 = growth as untreated, 0 = no growth, -100 = all killed). The conditions noted are these: 10 µM unless noted.
`COc1cccc(/C=C2\COc3ccc(O)c(O)c3C2=O)c1OC`: the growth is -19.2% (active).
Consider `O=c1[nH]c2cc(Cl)c(Cl)cc2o1`, for which the growth is 111% (inactive).
With `CC(=O)c1c(C)[nH]c(-c2nc3ccc(N4CCN(C)CC4)cc3[nH]2)c1-c1ccccc1`, the growth is 24.1% (inactive).
As for `COc1cc(/C=N\NC(=O)CN2CCN(c3cc4c(cc3F)c(=O)c(C(=O)N/N=C/c3ccc(O)c(OC)c3)cn4C3CC3)CC2)ccc1O`, the growth is -37.8% (active).
Then `O=C(NCc1ccco1)Nc1c(Cl)cc(Cl)cc1Cl`, with 87.8% (inactive); and `CC1=C(C)C(=O)C(Nc2cccc(C(=O)OC(C)(C)C)c2)=CC1=O`, with 37.5% (inactive); and `COCCn1cc(-c2nc(-c3cc4cccnc4n3C)cs2)c2ccccc21`, with -16.1% (active).
Next, `CCCCCCCCCCCCCCCC1=NCCN1`: -32.9% (active); `Cc1cccc(NC(=O)CSc2nc3ccccc3[nH]2)c1`: 104% (inactive); `CCCCCCN(CCCCCC)C(=N)c1ccnc2ccccc12`: 12.5% (inactive).
Then `Nc1cccc(-c2nc3sccn3c2-c2ccnc(NCCNS(=O)(=O)c3ccc(C(F)(F)F)cc3)n2)c1`, with 51.4% (inactive).
For `CC(=O)[C@H]1CC[C@H]2[C@@H]3CC[C@H]4CC=CC[C@]4(C)[C@H]3CC[C@]12C`, the growth was 84.7% (inactive).
Next, `O=C1C=CC2(NN=C(c3ccccc3)N2c2cccc(Cl)c2)c2cccc(O)c21` (stereo not given): 76.1% (inactive).
In the case of `O=C(O)CCCN1C(=O)CSC1=S`, the growth is 99.3% (inactive).
As to `CN1CCN(c2ccc3nc(-c4cc(C(C)(C)C)c(O)c(C(C)(C)C)c4)[nH]c3c2)CC1`, the growth was 65.4% (inactive).
Next, `CCCCCCCCCCCCSC1=C(Cl)C(=O)C(OC)=C(OC)C1=O`: 20.9% (inactive); `CC1(C)CC[C@]2(C(=O)N3CCCNCC3)CC[C@]3(C)C(=CC[C@@H]4[C@@]5(C)CCC(=O)C(C)(C)[C@@H]5CC[C@]43C)[C@H]2C1`: 106% (inactive); `N#Cc1nn(-c2cc(=O)[nH]c3ccc(Cl)cc23)c(N)c1C#N`: 110% (inactive).
On to `O=C1NCCc2c1noc2-c1ccccc1`, for which the growth was 99.2% (inactive).
Next, `COc1ccc(C2CC(c3ccccc3)=Nc3ccccc3S2)cc1` (stereo not given): 102% (inactive); `COc1ccc2c(c1)c(-c1nc(-c3c[nH]c4ncccc34)cs1)cn2CCCN1CCCCC1`: 57.9% (inactive); `c1ccc(Nc2ccccn2)nc1`: 93.3% (inactive).
Next, `COc1ccc(Cl)cc1-n1nnc(-c2nc3ccccc3[nH]2)c1N`: 63.2% (inactive); `COc1cc(NS(=O)(=O)c2ccc(N)cc2)ncn1`: 105% (inactive); `CC/C(=C(/c1ccc(O)cc1)c1ccc(OCCN2CCCCC2)cc1)c1ccc(OC)cc1`: 60.7% (inactive).
Regarding `CC(C)(C)c1cc(C(C)(C)C)cc(S(=O)(=O)Nc2cc3ccccc3cc2C(=O)NCCN)c1`, the growth is -69.6% (active).
Turning to `COc1cc2c(=O)n(CCN(C)C)c3c4cc5c(cc4ccc3c2cc1OC)OCO5`, the growth was -66.8% (active).
Next, `COc1ccc([C@@H]2[C@@H](Cl)C(=O)N2c2cc(OC)c(OC)c(OC)c2)cc1C`: 18.9% (inactive); `CCCCN(CCCC)CCCO`: 106% (inactive); `O=c1nc(Nc2nc3ccccc3s2)[nH]c(=O)c2ccccc12`: 99.4% (inactive).
As to `O=c1ccc2nc(-c3ccccc3)nn(-c3ccccc3)c-2c1`, the growth was -81.6% (active).
Next, `CC(C)(O)Cn1cc(-c2ccc3nc(OC4CC4)ccc3c2)c2c(N)ncnc21`: 89.1% (inactive) and 50.9% (inactive); `Cn1cc(-c2noc(-c3cn(C)c4ncc(F)cc34)n2)c2ccccc21`: 36.2% (inactive).
Next, `COc1ccc(N(C)c2nc(Cl)nc3ccn(C)c23)cc1`: 49.9% (inactive).
Then `CN(C)c1ncc(/C=C2\SC(=S)N(Cc3ccccc3Cl)C2=O)s1`, with 95.6% (inactive); and `N#Cc1c2c(c(N)[nH]c1=O)C(=O)NC2(O)c1ccccc1` (stereo not given), with 104% (inactive); and `CCN(CC)c1ccc2[nH]c3c(C(N)=O)cc(=O)c(=O)c=3oc2c1`, with -38.4% (active).
For the compound `CSc1nc(N)c2c(n1)NC(c1ccccc1)C1CCc3ccccc3C1=N2` (stereo not given), the growth was 76.4% (inactive).
With `Cc1ccc(-c2nc3c(c(-c4ccccc4)nn3-c3ccccc3)c(-c3ccc(O)cc3)c2C#N)cc1`, the growth is 52.7% (inactive).
As for `O=C(/C=C\c1ccc2ccccc2n1)c1cc(Cl)ccc1O`, the growth is 107% (inactive).
